In PubChem BioAssay (EPA / NIEHS) one finds outcome and AC50 data, which are given here for 21 molecules.

The structures appear in SMILES notation. Records with an inconclusive call do not appear. Activity calls are given as the source filed them. How the source made its calls: active means hit-call score of the fitted dose curve at least 0.9, where 1 is the maximum; inconclusive means response in the unintended direction; inactive means score below 0.9.

Chain of human Serotonin Transporter (SERT), SLC6A4 (gene 6532) (P31645 whole entry, looked up): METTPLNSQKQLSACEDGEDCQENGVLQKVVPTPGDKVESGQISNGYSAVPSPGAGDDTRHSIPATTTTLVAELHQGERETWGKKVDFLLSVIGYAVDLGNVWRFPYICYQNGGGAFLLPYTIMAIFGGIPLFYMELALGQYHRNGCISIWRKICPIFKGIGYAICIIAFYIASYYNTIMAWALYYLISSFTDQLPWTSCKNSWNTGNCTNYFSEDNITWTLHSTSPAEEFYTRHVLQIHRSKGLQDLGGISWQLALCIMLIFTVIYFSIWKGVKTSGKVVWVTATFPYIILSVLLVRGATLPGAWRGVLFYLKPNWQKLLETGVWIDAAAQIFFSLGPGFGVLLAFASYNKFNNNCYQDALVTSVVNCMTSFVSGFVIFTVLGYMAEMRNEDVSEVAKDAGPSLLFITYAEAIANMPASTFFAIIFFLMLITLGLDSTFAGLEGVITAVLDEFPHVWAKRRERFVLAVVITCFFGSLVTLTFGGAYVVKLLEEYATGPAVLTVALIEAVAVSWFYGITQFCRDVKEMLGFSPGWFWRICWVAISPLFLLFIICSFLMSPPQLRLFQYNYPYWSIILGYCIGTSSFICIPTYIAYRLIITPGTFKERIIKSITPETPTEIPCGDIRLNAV
Chain of mouse Estrogen Receptor alpha (Era), Esr1 (gene 13982) (P19785 whole entry, looked up): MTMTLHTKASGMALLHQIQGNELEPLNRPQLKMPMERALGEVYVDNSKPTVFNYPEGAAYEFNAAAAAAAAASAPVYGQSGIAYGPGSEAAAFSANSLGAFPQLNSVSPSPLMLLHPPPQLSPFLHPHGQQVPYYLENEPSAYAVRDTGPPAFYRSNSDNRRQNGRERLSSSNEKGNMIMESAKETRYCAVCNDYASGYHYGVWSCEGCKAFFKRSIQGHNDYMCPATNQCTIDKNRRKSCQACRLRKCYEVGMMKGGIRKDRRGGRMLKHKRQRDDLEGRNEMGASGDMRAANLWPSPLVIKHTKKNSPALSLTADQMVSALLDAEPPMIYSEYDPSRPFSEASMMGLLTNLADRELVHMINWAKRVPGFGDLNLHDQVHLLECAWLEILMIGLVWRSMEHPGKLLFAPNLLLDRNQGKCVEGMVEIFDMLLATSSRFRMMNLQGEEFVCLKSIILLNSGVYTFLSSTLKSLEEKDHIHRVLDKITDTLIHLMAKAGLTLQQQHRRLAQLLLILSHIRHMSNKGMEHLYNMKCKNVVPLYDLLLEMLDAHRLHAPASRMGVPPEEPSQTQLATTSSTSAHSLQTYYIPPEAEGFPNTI
Chain of Peroxisome proliferator-activated receptor gamma (Homo sapiens) (P37231 whole entry, looked up): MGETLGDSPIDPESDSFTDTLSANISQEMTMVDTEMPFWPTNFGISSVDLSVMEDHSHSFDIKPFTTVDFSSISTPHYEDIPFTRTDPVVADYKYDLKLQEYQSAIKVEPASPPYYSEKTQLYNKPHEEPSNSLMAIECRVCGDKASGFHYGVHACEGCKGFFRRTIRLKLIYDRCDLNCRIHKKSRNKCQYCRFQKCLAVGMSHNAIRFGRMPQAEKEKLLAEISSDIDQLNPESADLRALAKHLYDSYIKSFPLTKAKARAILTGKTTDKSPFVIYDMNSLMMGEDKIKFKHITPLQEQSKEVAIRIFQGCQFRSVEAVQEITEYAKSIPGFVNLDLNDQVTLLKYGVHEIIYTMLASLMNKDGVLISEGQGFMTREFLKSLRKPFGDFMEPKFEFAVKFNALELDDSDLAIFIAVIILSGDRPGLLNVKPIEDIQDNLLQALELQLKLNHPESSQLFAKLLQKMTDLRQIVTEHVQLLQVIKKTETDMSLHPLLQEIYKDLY
Chain of Estrogen receptor beta (Homo sapiens) (Q92731 whole entry, looked up, the tested form may be a part): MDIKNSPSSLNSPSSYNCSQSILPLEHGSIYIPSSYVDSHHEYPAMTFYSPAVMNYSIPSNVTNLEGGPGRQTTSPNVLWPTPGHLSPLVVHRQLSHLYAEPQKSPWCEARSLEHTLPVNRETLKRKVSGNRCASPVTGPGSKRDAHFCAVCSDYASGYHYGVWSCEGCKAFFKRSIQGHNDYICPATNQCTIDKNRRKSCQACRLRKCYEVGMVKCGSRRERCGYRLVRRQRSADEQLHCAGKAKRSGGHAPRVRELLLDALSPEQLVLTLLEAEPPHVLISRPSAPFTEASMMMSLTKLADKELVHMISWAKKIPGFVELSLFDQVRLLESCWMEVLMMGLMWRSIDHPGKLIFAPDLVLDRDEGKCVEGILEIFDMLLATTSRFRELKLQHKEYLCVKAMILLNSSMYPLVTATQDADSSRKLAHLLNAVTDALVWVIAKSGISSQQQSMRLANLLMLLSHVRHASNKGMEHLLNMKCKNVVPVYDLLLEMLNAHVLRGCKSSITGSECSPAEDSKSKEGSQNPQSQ

One test concerns the target Peroxisome proliferator-activated receptor gamma (Homo sapiens) (UniProt P37231). The experiment in a line: NVS_NR_hPPARg: NovaScreen (NVS) Nuclear Receptor Binding Assay for human Peroxisome Proliferator-activated Receptor gamma (PPARg) (AID 2283370). Summed up:
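Extracted receptor protein, cell-free; compound incubated 2 h then fluorescence polarization read. Baseline: DMSO. Actives from 25 uM duplicate screen re-run across concentrations.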
Take `Cc1c(COC(=O)[C@@H]2[C@H](/C=C(\Cl)C(F)(F)F)C2(C)C)cccc1-c1ccccc1`: the call was inactive.
Regarding `CCCC(=NOCC)C1=C(O)CC(CC(C)SCC)CC1=O` (stereo unspecified), the call was inactive.
Consider `CC(C)=CC1C(C(=O)OCc2coc(Cc3ccccc3)c2)C1(C)C` (stereo unspecified), for which the AC50 (as a rule, the concentration at which the activity in the assay is half-maximal) is 2.9 µM (active).

The target in another test is human Serotonin Transporter (SERT), SLC6A4 (gene 6532) (UniProt P31645). The test can be described thus: NVS_TR_hSERT: NovaScreen (NVS) Transporter Assay for human Serotonin Transporter (SERT) (AID 2283372). Summed up:
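Human platelet membrane preparation; displacement of radioligand from serotonin transporter measured after 1 h by filtration and scintillation counting. Single 25 uM duplicate screen, then concentration series for actives, with DMSO as negative baseline.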
Take `CC(C)N1C(=O)c2ccccc2NS1(=O)=O`: the result was inactive.
Same read-out and setting: with `CCOc1nc(F)cc2nc(S(=O)(=O)Nc3c(Cl)cccc3Cl)nn12` the entry was “inactive”; with `CNC(=O)Oc1cccc2ccccc12`, “inactive”.

For the next test, the target named is rat Serotonin Transporter (SERT), Slc6a4 (gene 25553) (UniProt P31652). The test can be described thus: NVS_TR_rSERT: NovaScreen (NVS) Transporter Assay for rat Serotonin Transporter (SERT) (AID 2283375). Summed up: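 Using rat forebrain membrane SERT, test chemicals compete with a radioligand for 1 hour, and bound counts are taken by filter-based scintillation. Screening starts at 25 uM in duplicate, followed by concentration series for actives.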
Chain of rat Serotonin Transporter (SERT), Slc6a4 (gene 25553) (P31652 whole entry, looked up): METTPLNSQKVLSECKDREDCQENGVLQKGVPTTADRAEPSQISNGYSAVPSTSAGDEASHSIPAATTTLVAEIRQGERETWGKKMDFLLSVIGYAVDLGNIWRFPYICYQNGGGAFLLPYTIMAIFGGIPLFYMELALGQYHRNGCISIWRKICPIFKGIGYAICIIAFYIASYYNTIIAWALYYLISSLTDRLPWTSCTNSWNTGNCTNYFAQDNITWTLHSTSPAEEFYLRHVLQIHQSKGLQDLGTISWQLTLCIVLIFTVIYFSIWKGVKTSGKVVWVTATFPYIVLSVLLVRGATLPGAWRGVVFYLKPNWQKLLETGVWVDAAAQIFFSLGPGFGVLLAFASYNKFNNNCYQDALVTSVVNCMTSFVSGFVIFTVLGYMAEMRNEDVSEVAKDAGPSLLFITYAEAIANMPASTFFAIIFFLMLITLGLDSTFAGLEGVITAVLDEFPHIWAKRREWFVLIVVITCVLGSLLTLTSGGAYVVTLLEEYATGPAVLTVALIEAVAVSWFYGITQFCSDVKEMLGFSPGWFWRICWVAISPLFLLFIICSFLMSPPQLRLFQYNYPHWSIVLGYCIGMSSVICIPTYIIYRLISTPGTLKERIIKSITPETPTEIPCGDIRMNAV
As for `CCOc1nc(F)cc2nc(S(=O)(=O)Nc3c(Cl)cccc3Cl)nn12`, the molecule was called inactive.
For the molecule `C=C(C)CN(CC)c1c([N+](=O)[O-])cc(C(F)(F)F)cc1[N+](=O)[O-]`, the outcome was inactive.
Regarding `CNC(=O)Oc1cccc2ccccc12`, the AC50 was 7.36 µM (active).

The target of another test is human Norepinephrine Transporter (NET), SLC6A2 (gene 6530) (UniProt P23975). The test can be described thus: NVS_TR_hNET: NovaScreen (NVS) Transporter Assay for human Norepinephrine Transporter (NET) (AID 2283377).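 Further: cell-free membrane protein extracted from CHO cells expressing human NET; displacement of radioligand from human NET seen as loss of scintillation signal.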 Summed up: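 In this cell-free binding screen, chemicals at 25 uM (duplicate) compete with a radioligand for CHO-derived human NET over 1 hour, with filter-based radiodetection.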
Chain of human Norepinephrine Transporter (NET), SLC6A2 (gene 6530) (P23975 whole entry, looked up): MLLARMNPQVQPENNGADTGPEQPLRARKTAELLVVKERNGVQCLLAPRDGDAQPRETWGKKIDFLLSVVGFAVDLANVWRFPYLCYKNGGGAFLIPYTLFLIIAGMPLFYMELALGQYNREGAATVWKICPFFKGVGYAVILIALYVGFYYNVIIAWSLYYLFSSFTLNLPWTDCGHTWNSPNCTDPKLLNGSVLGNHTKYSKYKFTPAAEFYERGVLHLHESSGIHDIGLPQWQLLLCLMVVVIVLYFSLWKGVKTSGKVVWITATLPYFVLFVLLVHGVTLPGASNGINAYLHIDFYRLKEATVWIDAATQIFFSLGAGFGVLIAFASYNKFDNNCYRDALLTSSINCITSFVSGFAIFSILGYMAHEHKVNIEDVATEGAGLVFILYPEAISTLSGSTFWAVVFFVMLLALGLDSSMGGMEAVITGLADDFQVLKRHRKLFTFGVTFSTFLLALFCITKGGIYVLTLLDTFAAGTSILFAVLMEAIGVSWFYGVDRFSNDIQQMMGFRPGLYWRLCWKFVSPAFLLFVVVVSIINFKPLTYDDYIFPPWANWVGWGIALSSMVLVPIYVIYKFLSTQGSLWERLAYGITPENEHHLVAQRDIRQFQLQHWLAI
Regarding `CC(C)N1C(=O)c2ccccc2NS1(=O)=O`, the AC50 was 14.2 µM (active).
The same measure, in the same setting: with `Cc1c(COC(=O)[C@@H]2[C@H](/C=C(\Cl)C(F)(F)F)C2(C)C)cccc1-c1ccccc1` the figure was 0.345 µM (active).
Same read-out and setting: the value for `CC(C)=CC1C(C(=O)OCc2coc(Cc3ccccc3)c2)C1(C)C` (stereo unspecified) was 10.2 µM (active); that for `C=C(C)CN(CC)c1c([N+](=O)[O-])cc(C(F)(F)F)cc1[N+](=O)[O-]` was 7.07 µM (active).
Same read-out and setting: the value for `O=P(O)(O)CCCl` was 10.6 µM (active); that for `Cn1c(-c2ccccc2)cc(-c2ccccc2)[n+]1C` was 2.75 µM (active).

A further test addresses mouse Estrogen Receptor alpha (Era), Esr1 (gene 13982) (UniProt P19785). The test can be described thus: NVS_NR_mERa: NovaScreen (NVS) Nuclear Receptor Binding Assay for mouse Estrogen Receptor alpha (Era) (AID 2283378).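 Further: hit means loss of bound radioligand signal relative to DMSO.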 Summed up: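 Measurements come from scintillation counting after filtration, taken 18 hours after chemicals were added to a cell-free mouse Era preparation with radioligand. Screening was duplicate at 25 uM, with concurrent positive and negative controls and confirmatory concentration series for actives.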
As for `COP(=S)(OC)SCn1nnc2ccccc2c1=O`, the molecule was classed as inactive.
On the same count and under the same terms, the value for `CCCC(=NOCC)C1=C(O)CC(CC(C)SCC)CC1=O` (stereo unspecified) was “inactive”; that for `COC(=O)NC(=S)Nc1ccccc1NC(=S)NC(=O)OC` was “inactive”; that for `CNC(=O)Oc1cccc2ccccc12` was “inactive”.

A further test addresses Estrogen receptor beta (Homo sapiens) (UniProt Q92731). The test can be described thus: OT_ER_ERbERb_1440: Odyssey Thera (OT) 24-hour HEK293T Protein-Complementation Assay for Estrogen Receptor-beta/-beta Homodimer (AID 2283380).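 Further: fluorescence gain from ER beta LBD homodimer complementation read by laser scanning cytometry; scored as signal increase over DMSO baseline for both agonists and antagonists.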 Summed up:
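HEK293T cells stably expressing human ER-beta LBD (aa 310-547) PCA homodimer pair, dosed 24 h; formaldehyde-fixed, Draq5-stained. Readout: increase in nuclear (agonist) or nuclear plus cytoplasmic (antagonist) fluorescence intensity versus DMSO, gain-of-signal fitting.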
Regarding `CCOc1nc(F)cc2nc(S(=O)(=O)Nc3c(Cl)cccc3Cl)nn12`, the molecule was classed as inactive.
On to `CC(C)Nc1nc(Cl)nc(NC(C)C)n1`, for which the outcome was inactive.
Still for that read-out and setting: the value for `Clc1cccc(C(Cl)(Cl)Cl)n1` was “inactive”; that for `CN/C(=N\[N+](=O)[O-])NCc1cnc(Cl)s1` was “inactive”.
On the same count and under the same terms, the value for `CCCC(=NOCC)C1=C(O)CC(CC(C)SCC)CC1=O` (stereo unspecified) was “inactive”.
`CC(C)N1C(=O)N(c2ccccc2)CSC1=NC(C)(C)C`: the AC50 is 27.7 µM (active).
As for `CS(=O)(=O)c1ccc(C(=O)C2C(=O)CCCC2=O)c([N+](=O)[O-])c1`, the outcome was inactive.
Turning to `CS(=O)(=O)c1cc(C(F)(F)F)ccc1C(=O)c1cnoc1C1CC1`, the result was inactive.
On the same count and under the same terms, with `COP(=O)(OC)O/C(C)=C/C(=O)N(C)C` the entry was “inactive”.
Regarding `CCC(C)n1c(=O)[nH]c(C)c(Br)c1=O` (stereo unspecified), the call was inactive.
On the same count and under the same terms, the value for `COc1cc(Cl)c(OC)cc1Cl` was “inactive”.
Still for that read-out and setting: the value for `CCOc1nc(C(Cl)(Cl)Cl)ns1` was “inactive”.
